For 39 compounds, Potency results are on record in PubChem BioAssay (NCATS).

Assay [1] in a line: qHTS of pediatric cancer cell lines to identify multiple opportunities for drug repurposing: Primary screen for TC32 cells (AID 1347089). Also: nearly all actives have a fitted effect of over 60% in size. The conditions noted are these: TC32 Ewing sarcoma viability, CellTiter-Glo luminescence, 48 h; series mostly up to 45.8 µM. The essentials: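 A viability screen of TC32 cells was run over 48 h, with primary MIPE doses spanning 0.78 nM–46 µM and NPC doses 0.59 nM–46 µM. ATP luminescence (CellTiter-Glo) served as the read-out.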

Assay [2] in a line: qHTS of pediatric cancer cell lines to identify multiple opportunities for drug repurposing: Primary screen for DAOY cells (AID 1347090). Also: nearly all actives have a fitted effect of over 55% in size. The conditions noted are these: DAOY medulloblastoma viability, CellTiter-Glo luminescence, 48 h; series mostly up to 46 µM. The essentials:
(§1)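 Eight- or eleven-point concentration series, 48 h treatment at 37 degrees C in growth media; readout CellTiter-Glo luminescence. Potency and efficacy were taken from the concentration-response curves.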

The nature of assay [3]: qHTS of pediatric cancer cell lines to identify multiple opportunities for drug repurposing: Primary screen for SJ-GBM2 cells (AID 1347091). The conditions noted are these: SJ-GBM2 viability, CellTiter-Glo luminescence, 48 h; series mostly up to 46 µM. The essentials: as §1
A short description of assay [4]: NS1 protein of Zika virus - qHTS assay to identify small molecule inhibitors in human HEK 293 cells (AID 1347053). Also: nearly all actives have a fitted effect of over 55% in size. The conditions noted are these: HEK293 ZIKV MR766 infection, NS1 TR-FRET, 24 h; series mostly up to 46.1 µM. An outline of the steps:
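HEK 293 cells, seeded 20 h at 37 C, were pretreated with compound 1 h, then infected with ZIKV MR766 (MOI = 0.5) for 24 h. NS1 was read by TR-FRET with two anti-NS1 antibodies, normalized to uninfected and infected wells.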

Records with an inconclusive call do not appear. The source made the active and inactive calls. Calls follow the shape of the dose curve; as a rule, active = well fitted curve in the direction sought with a large enough effect; inconclusive = small, poorly fitted or top-dose-only effect, or another doubt; inactive = no such curve, though single readings can be large; an effect the other way counts as inactive or inconclusive.
Potency is read from the fitted curve at half-maximal effect.

With `CNC(=O)c1ccc(Nc2cc(Nc3ccccc3S(=O)(=O)C(C)C)c3cc[nH]c3n2)nc1`, the figures for the Potency in assay [1], in assay [2] and in assay [3] were 2620 nM (active), 14800 nM (active) and 1050 nM (active), respectively.

Turning to `Cc1cc(Nc2ncc3c(n2)N(C)C(=O)N(c2cc(NC(=O)c4cccc(C(F)(F)F)c4)ccc2C)C3)n(C)n1`, the Potency entry in assay [4] is “inactive”. Moreover, the results for the Potency in assay [1], in assay [2] and in assay [3] were 1470 nM (active), 935 nM (active) and 296 nM (active), respectively.

As to `Cc1cnc(NC(=O)Nc2cc(Br)c(C)cc2OC[C@@H]2CNCCO2)cn1`, the Potency in assay [4] is 6620 nM (active); in assay [3], 1180 nM (active).

As to `COc1ccc(S(=O)(=O)Nc2cc(-c3c(O)ccc4ccccc34)c(O)c3ccccc23)cc1`, the Potency result in assay [4] and in assay [1] was “inactive” in each case. For the same compound, in assay [3], the Potency was 18700 nM (active).

Turning to `COc1cc(C(=O)NC2CCN(C)CC2)ccc1Nc1ncc2c(n1)N(C1CCCC1)CCC(=O)N2C(C)C`, the Potency in assay [3] is 2350 nM (active).

Consider `CC(C)c1cnn2c(NCc3ccccc3)cc(NCCCCCCN)nc12`, for which the Potency result in assay [1] was “inactive”. Besides, the Potency in assay [2] was 4690 nM (active).

As to `NC(=NCCCCCCN=C(N)N=C(N)Nc1ccc(Cl)cc1)N=C(N)Nc1ccc(Cl)cc1`, the Potency result in assay [4] and in assay [1] was “inactive” in each case. Also, the Potency in assay [2] is 5900 nM (active); in assay [3], 13200 nM (active).

On to `FC(F)(F)c1ccc(Nc2nc3ccc(Oc4ccnc(-c5ncc(C(F)(F)F)[nH]5)c4)cc3[nH]2)cc1`, for which, in assay [1], the Potency result was “inactive”. For the same compound, the Potency is 18700 nM (active) in assay [2] and 16600 nM (active) in assay [3].

Take `CC(O)(C#Cc1ccc2c(c1)N(c1nc(N)ncc1Cl)CC2)c1nccs1` (stereo not given): the Potency entry in assay [1] is “inactive”. The Potency in assay [2] is 7430 nM (active); in assay [3] it was 13200 nM (active).

As to `N=c1ccn2c(n1)O[C@H]1[C@@H](O)[C@@H](CO)O[C@H]12`, the Potency entry in assay [4] is “inactive”. In assay [1], the Potency is 1040 nM (active).

On to `CCOc1cc2ncc(C#N)c(Nc3ccc(OCc4ccccn4)c(Cl)c3)c2cc1NC(=O)C=CCN(C)C`, for which, in assay [4], the Potency entry was “inactive”. For the same compound, the Potency in assay [3] was 1180 nM (active).

Regarding `CCC(C(=O)O)C1CCC(C)C(C(C)C(O)C(C)C(=O)C(CC)C2OC3(C=CC(O)[C@@]4(CC[C@](C)(C5CC[C@@](O)(CC)C(C)O5)O4)O3)C(C)CC2C)O1` (stereo not given in full), the Potency in assay [4] is 1660 nM (active); in assay [1], 5230 nM (active); in assay [2], 11800 nM (active); in assay [3] it was 11800 nM (active).

For the compound `O=C(Nc1nnc(-c2ccco2)o1)c1cc(-c2ccccc2)nc2ccccc12`, in assay [2], the Potency is 14800 nM (active).

For `COc1cc(CCc2cc(NC(=O)c3ccc(N4C[C@@H](C)N[C@@H](C)C4)cc3)n[nH]2)cc(OC)c1`, the Potency in assay [3] was 13200 nM (active).

Regarding `N#Cc1c(C2CCNCC2)cc(-c2c(O)cccc2OCC2CC2)nc1N`, in assay [4], the Potency entry was “inactive”.

`COc1cc(O)c2c(c1)C1OC1C[C@H](O)[C@H](O)C(=O)C=CC[C@H](C)OC2=O` (stereo not given in full): the Potency in assay [4] was 11800 nM (active); in assay [2], 7430 nM (active).

Consider `CC(=O)OCC(=O)[C@@]1(O)CC[C@H]2[C@@H]3CCC4=CC(=O)CC[C@]4(C)[C@@H]3C(=O)C[C@@]21C`, for which the Potency entry in assay [4], in assay [1] and in assay [2] was “inactive” throughout.

Consider `COc1cccc2c1C(=O)c1c(O)c3c(c(O)c1C2=O)C[C@@](O)(C(=O)CO)C[C@H]3O[C@H]1C[C@H](N)[C@H](O)[C@H](C)O1`, for which the Potency was 332 nM (active) in assay [4], 930 nM (active) in assay [1], 935 nM (active) in assay [2] and 52.6 nM (active) in assay [3].

As to `CCN(CC)CCCCNc1ncc2c(n1)N(C)C(=O)N(c1c(Cl)c(OC)cc(OC)c1Cl)C2`, the Potency in assay [1] was 23400 nM (active); in assay [3] it was 14800 nM (active).

As for `NS(=O)(=O)OC[C@@H]1C[C@@H](n2ccc3c(N[C@H]4CCc5ccccc54)ncnc32)C[C@H]1O`, the Potency result in assay [4] was “inactive”. Moreover, the results for the Potency in assay [1] and in assay [2] were 1650 nM (active) and 590 nM (active), respectively.

As for `CC(=CC(=O)Nc1ccccc1C(=O)O)c1ccc2ccccc2c1`, in assay [4], the Potency was 14800 nM (active). Moreover, the Potency result in assay [1] was “inactive”.

With `COc1cccc2c1C(=O)c1c(O)c3c(c(O)c1C2=O)C[C@@](O)(C(=O)CO)C[C@@H]3O[C@H]1C[C@H](N)[C@@H](O)[C@H](C)O1`, the Potency in assay [4] is 296 nM (active); in assay [1], 658 nM (active); in assay [2], 1870 nM (active); in assay [3], 264 nM (active).

Consider `O=C(Nc1cc2cc[nH]c2cn1)c1ccccc1`, for which the Potency result in assay [4] is “inactive”. Moreover, the Potency in assay [2] and in assay [3] was 14800 nM (active) in each case.

With `Oc1ccc(-c2ccc(-c3cc(Nc4cccc(CNC5CC5)c4)n[nH]3)cc2)c(O)c1`, the Potency in assay [4] is 1180 nM (active); in assay [2], 14800 nM (active); in assay [3] it was 1480 nM (active).

With `Oc1cc(-c2nc(-c3ccccc3)[nH]c2-c2ccncc2)ccc1Cl`, the figures for the Potency in assay [4], in assay [2] and in assay [3] were 37200 nM (active), 5900 nM (active) and 4690 nM (active), respectively. In addition, in assay [1], the Potency entry is “inactive”.

`Cc1cncc2cccc(S(=O)(=O)N3CCCN(C(=O)CN)C[C@@H]3C)c12`: the Potency result in assay [4] was “inactive”. Besides, in assay [1], the Potency was 10400 nM (active).

Take `CO[C@@H]1[C@@H](O)[C@H](O)[C@@H](n2c3c(Cl)cccc3c3c4c(c5c6cccc(Cl)c6[nH]c5c32)C(=O)NC4=O)O[C@@H]1CO`: the Potency was 118 nM (active) in assay [4], 294 nM (active) in assay [1], 469 nM (active) in assay [2] and 166 nM (active) in assay [3].

For the compound `COc1cc([C@@H]2c3cc4c(cc3[C@@H](O[C@@H]3O[C@@H]5CO[C@@H](c6cccs6)O[C@@H]5[C@H](O)[C@@H]3O)[C@H]3COC(=O)[C@H]23)OCO4)cc(OC)c1O`, the Potency in assay [4] was 296 nM (active); in assay [1] it was 208 nM (active); in assay [2], 372 nM (active); in assay [3], 118 nM (active).

As to `CCOC(=O)N1CCN([N+]([O-])=NOc2ccc([N+](=O)[O-])cc2C#N)CC1`, the Potency in assay [4] was 2960 nM (active); in assay [1], 3700 nM (active).

Turning to `CC(=O)ON=C1C(c2c(O)[nH]c3cc(Br)ccc23)=Nc2ccccc21`, the Potency in assay [3] was 2960 nM (active).

Regarding `CN1CCc2c(c3ccccc3n2Cc2ccc(C(=O)NO)cc2)C1`, the Potency in assay [2] is 3720 nM (active).

As for `O=C(Nc1cccc(Nc2ncc(Br)c(NCCc3cnc[nH]3)n2)c1)N1CCCC1`, the Potency in assay [4] is 10500 nM (active); in assay [2], 18700 nM (active); in assay [3], 5900 nM (active).

As to `C[C@]12CCC(=O)C=C1[C@@H]1CC1[C@H]1[C@H]3[C@@H]4C[C@H]4[C@@]4(CCC(=O)O4)[C@@]3(C)CC[C@H]12` (stereo not given in full), the Potency result in assay [4], in assay [1] and in assay [2] was “inactive” throughout.

As for `C[C@H](NCc1ccc(OCc2cccc(F)c2)cc1)C(N)=O`, the Potency is 23500 nM (active) in assay [4], 18600 nM (active) in assay [1] and 10500 nM (active) in assay [3].

`Nc1ccn(C[C@@H](CO)OCP(=O)(O)O)c(=O)n1`: the Potency entry in assay [4], in assay [1], in assay [2] and in assay [3] was “inactive” throughout.

Turning to `C[N+](C)([O-])CCNc1ccc(NCC[N+](C)(C)[O-])c2c1C(=O)c1c(O)ccc(O)c1C2=O`, the Potency result in assay [4], in assay [2] and in assay [3] was “inactive” in each case.

For the compound `CN1[C@H]2CC(OC(=O)[C@@H](CO)c3ccccc3)C[C@H]1[C@H]1O[C@H]12` (stereo not given in full), the Potency result in assay [4], in assay [2] and in assay [3] was “inactive” each time.

Turning to `CC(N[C@H]1CCCC[C@H]1NC(=O)c1ccc(Cl)cc1)c1cccc2ccccc12` (stereo not given in full), the Potency entry in assay [4] and in assay [1] was “inactive” in each case. Moreover, the Potency in assay [2] is 29.6 nM (active).

Turning to `COc1cccc2c1C(=O)c1c(O)c3c(c(O)c1C2=O)C[C@@](O)(C(C)=O)C[C@H]3O[C@H]1C[C@H](N)[C@H](O)[C@H](C)O1`, the values for the Potency in assay [1], in assay [2] and in assay [3] were 234 nM (active), 187 nM (active) and 66.2 nM (active), respectively.
